Here are results for 98 molecules from PubChem BioAssay AID568 (Sanford-Burnham Center for Chemical Genomics, 2006).

Structures are written as SMILES. The whole screen tested about 83,000 compounds, of which fewer than 10 were called active. Not all results are given here. Potency and affinity values are given separately. Unmarked numbers belong to inactive results. The rule behind the calls is not given here.

For the assay, the target named is Heat shock cognate 71 kDa protein (Homo sapiens) (UniProt P11142). In words: Hsc70 inhibitors, probe displacement, primary screen, biochemical, fluorescence polarization (AID 568). Particulars: mP, at 20 µM, stronger effect = higher value. (Fluorescence polarisation rises when a labelled molecule tumbles more slowly, as on binding a larger partner.)
Heat shock cognate 71 kDa protein (Homo sapiens), sequence (P11142 whole entry, looked up): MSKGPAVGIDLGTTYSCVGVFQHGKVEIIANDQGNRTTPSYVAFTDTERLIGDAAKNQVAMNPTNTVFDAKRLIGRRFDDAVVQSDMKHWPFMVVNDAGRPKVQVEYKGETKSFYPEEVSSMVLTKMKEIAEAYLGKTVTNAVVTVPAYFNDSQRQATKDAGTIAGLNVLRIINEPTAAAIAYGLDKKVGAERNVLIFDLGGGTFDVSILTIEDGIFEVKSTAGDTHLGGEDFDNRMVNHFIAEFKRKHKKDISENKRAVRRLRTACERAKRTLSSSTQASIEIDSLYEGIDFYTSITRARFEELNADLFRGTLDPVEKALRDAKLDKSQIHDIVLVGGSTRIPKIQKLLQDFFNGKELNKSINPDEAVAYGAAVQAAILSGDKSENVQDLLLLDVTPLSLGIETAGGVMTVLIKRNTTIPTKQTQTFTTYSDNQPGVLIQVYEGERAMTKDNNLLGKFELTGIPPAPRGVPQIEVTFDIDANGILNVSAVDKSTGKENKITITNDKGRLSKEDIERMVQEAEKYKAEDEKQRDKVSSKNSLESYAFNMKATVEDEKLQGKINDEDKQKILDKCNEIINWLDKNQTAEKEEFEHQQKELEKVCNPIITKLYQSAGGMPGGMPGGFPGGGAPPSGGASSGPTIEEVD
Heat shock cognate 71 kDa protein (Homo sapiens), sequence (P11142 whole entry, looked up): as above
As for `O=C(Nc1cccc(Cl)c1N1CCCC1)c1cc2ccccc2o1`, the displacement was -2.4%. In the case of `CCOC(=O)C1=NN(c2ccccc2)C2(S1)SC(C(C)=O)=C(C)N2c1ccccc1` (stereo not drawn), the displacement is 3.4%.

`Cc1noc(C)c1CSc1nnc2cc(C)c3ccccc3n12`: the displacement is -6.7%.

Take `Cc1ccc(C(=O)NCc2occc2C(=O)O)o1`: the displacement is 2.4%.

As for `CCn1c2ccccc2c2nnc(SCC(=O)Nc3ncccn3)nc21`, the displacement was 5.9%.

Regarding `COc1ccc(S(=O)(=O)NCC(=O)N(CC(=O)NCC2CCCO2)c2c(C)cccc2C)cc1` (stereo not drawn), the displacement is -3.5%.

Consider `O=C(Nc1ccncc1)c1cc(F)cc(F)c1`, for which the displacement was 3.6%. With `c1ccc2sc(N3CCN(Cc4nnnn4CC4CCCO4)CC3)nc2c1` (stereo not drawn), the displacement is 1.7%. As to `Cn1c(SCc2ccc(F)cc2)nnc1-c1cccs1`, the displacement was -5%. Take `CCOc1ccc(C(C#N)N2CCOCC2)cc1OC` (stereo not drawn): the displacement is -4.5%.

As for `CCCCN(C(=O)c1cc(OC)c(OC)c(OC)c1)C1=CC2CCC(C1)N2C` (stereo not drawn), the displacement is -2.2%. Turning to `Cc1nn(-c2ccccn2)c2nc(-c3cccs3)cc(C(=O)N3CCOCC3)c12`, the displacement is 0.1%. The same measure for `Cn1c(SCC(=O)NCc2ccc3c(c2)OCO3)nnc1-c1cccs1`: -4.3%; for `COc1ccc(-c2nc(C)c(C(C)=O)n2O)cc1`: 3.1%; for `COC(=O)c1ccc(OCC(=O)c2ccccc2OC)cc1`: 2.4%. On to `CCOC(=O)c1ccc2nc(NC(=O)c3cccs3)sc2c1`, for which the displacement was -11.3%. Next, `O=C(c1cccc(S(=O)(=O)N2CCCCC2)c1)N1CCN(S(=O)(=O)c2ccc(F)cc2)CC1`: 7.4%; `N#Cc1ccccc1NC(=O)CSc1nnc(-c2ccccc2O)n1-c1ccccc1`: -3.5%. Regarding `CCN(CC)S(=O)(=O)c1cccc(C(=O)Nc2cccnc2)c1`, the displacement is 4.9%. For `CCOC(=O)c1cccc(N2C(=O)C3C(C(=O)NC4CC4)C4(C)C=CC3(O4)C2C(=O)NC(C)(C)C)c1` (stereo not drawn), the displacement is 0.8%.

Take `COc1ccc(NC(=O)CSc2nc3ccccc3c(=O)n2CCNC(C)=O)cc1`: the displacement was 1%. As to `CC(C)c1ccc(-c2nnn(Cc3nc4ccccc4s3)n2)cc1`, the displacement was 7.9%. Regarding `CC1=C(C(=O)N2CCOCC2)C(c2cccs2)NC(=O)N1` (stereo not drawn), the displacement was 1.5%. Next, `Cc1c(NC2=NC(C)(C)Cc3ccccc32)c(=O)n(-c2ccccc2)n1C`: -0.6%; `CCc1ccccc1NC(=O)N[C@@H](C)C(=O)O`: 4.3%; `CCCCNC(=S)NNC(=O)c1ccco1`: 4%. With `CC1=C(C(=O)OC(C)C)C(c2c[nH]c3ccccc23)n2ncnc2N1` (stereo not drawn), the displacement was 4.3%. For the molecule `CNS(=O)(=O)c1cccc2cccnc12`, the displacement is 5.1%. The same measure for `Cc1ccc(C)c(-n2c(SCC(=O)NCC3CCCO3)nnc2-c2ccoc2C)c1` (stereo not drawn): -2.3%. Next, `O=C1C2C3C=CC(C3)C2C(=O)N1c1ccc2ccccc2n1` (stereo not drawn): 6.3%.

For `CCOC(=O)c1c(NC(=O)CSc2nnc(-c3cccnc3)o2)sc2c1CCC2`, the displacement is -5%. For `Cn1c(CNC(=O)c2cccs2)nnc1SCC(=O)Nc1ccc(Cl)cc1`, the displacement is 1.1%. Take `COc1ccc(Br)cc1CNC(=O)CCc1nc(-c2ccccc2F)no1`: the displacement was 0%. For `COC(=O)c1[nH]nc2c1C(=O)N(C1CCCCC1)C2=O`, the displacement was 2.9%. The same measure for `CCCC1CCC(C2=N/C(=C\c3ccc(OC)c(OC)c3)C(=O)O2)CC1` (stereo not drawn): -5%. On to `Cn1c(CCN2CCN(c3ccccc3)CC2)nc2cc(NC(=O)c3ccco3)ccc21`, for which the displacement was 0.4%. The same measure for `O=C(COC(=O)c1cccnc1)c1ccc(Cl)c(Cl)c1`: -1.2%; for `CCn1c(COc2ccccc2C)nnc1SCC(=O)CC(=O)Nc1ccccc1`: 2.2%. For the molecule `CN(Cc1ccccc1)C(=O)c1ccc2c(c1)OCCO2`, the displacement is 0.2%.

`Cn1cc(S(=O)(=O)CC(=O)Nc2ccc3c(c2)OCCO3)c2ccccc21`: the displacement was 7.1%. The same measure for `NC(=O)c1ccccc1N/C=C/C(=O)c1ccco1`: 5.3%; for `CCN1CCN(CCCNC(=O)C2CCCN(c3nnc(-n4cccc4)s3)C2)CC1` (stereo not drawn): 7%; for `Cc1ccc2oc(=O)c3cnn(CC(=O)NCCN4CCOCC4)c3c2c1`: 2.8%. As for `Cc1c(C(=O)O)oc2ccc(S(=O)(=O)NCc3ccccc3)cc12`, the displacement was -0.1%. As to `COc1ccc(C(c2nnnn2Cc2cccs2)N2CCN(c3ccccc3F)CC2)cc1` (stereo not drawn), the displacement is -2.2%. On to `CC(=O)NCCn1c(SCC(=O)NCCC2=CCCCC2)nc2ccccc2c1=O`, for which the displacement is -4.3%.

As for `Cc1cc(C)cc(N(C(=O)c2ccc3c(c2)OCO3)C2C=CS(=O)(=O)C2)c1` (stereo not drawn), the displacement was -3.3%. Take `CCN(CC)S(=O)(=O)c1ccc(-c2nnc(SCc3nnc(-c4ccc(C)cc4)o3)n2CC)cc1`: the displacement was -2.9%. The same measure for `CC(C)(C)C(=O)CNS(=O)(=O)c1ccc(S(=O)(=O)NC2CCCC2)cc1`: 2.7%; for `Cc1ccc(OC(C)C)c(CN(CCO)CCO)c1`: -3.1%; for `COc1ccc(S(=O)(=O)N2CCSC2c2ccc(N)cc2)cc1` (stereo not drawn): 2.5%.

`CSc1nn(CCc2ccncc2)c(=S)s1`: the displacement is -0.7%. The same measure for `COc1cc(NC(=O)c2cc(C)on2)cc(OC)c1OC`: 8%; for `N#C/C(=C\Nc1ccc2c(c1)OCCO2)c1nc2ccccc2[nH]1`: -23.3%. On to `CC(C)c1[nH]nc2c1C(Cc1ccccc1)C(C#N)=C(N)O2` (stereo not drawn), for which the displacement is 5.2%.

Consider `COc1ccccc1N1CCN(C(=O)c2c(-c3ccccc3Cl)noc2C)CC1`, for which the displacement is -6.4%. On to `CC(=O)Nc1ccc(S(=O)(=O)Nc2cccc(N(C)S(C)(=O)=O)c2)cc1`, for which the displacement is -0.7%. As for `CCOc1ccc(S(=O)(=O)Nc2ccccc2SC)cc1`, the displacement was -1.7%. As for `NC(=O)c1ccsc1NC(=O)COc1ccccc1`, the displacement is 9.1%.

`COC(=O)c1c(NS(C)(=O)=O)sc2c1CCCC2`: the displacement was 3.6%.

Consider `COc1ccc(NC(=O)CCn2nc(C)cc2C)cc1`, for which the displacement is -4.3%.

As to `O=C(CSc1nnc(Cn2c(=O)sc3ccccc32)n1CCc1ccccc1)N1CCCC1`, the displacement is 1.9%. Next, `COc1ccc(S(=O)(=O)NCC2CCC(C(=O)N3CCC4(CC3)OCCO4)CC2)cc1` (stereo not drawn): -1.2%; `CC1CCN(c2nc(-c3ccccc3)c(C#N)c(=O)[nH]2)CC1`: -1.1%; `C=CCn1c(O)c(C(CC)=Nc2ccccc2NC(=O)CC)c(=O)[nH]c1=O`: 0%. The same measure for `NC(=O)CSc1nnc(CCc2nc3ccccc3[nH]2)n1-c1ccccc1`: -0.4%. With `COC(=O)c1ccc(Nc2nc(C)cc(=O)[nH]2)cc1`, the displacement is -5.8%. Turning to `Cc1occc1C(=O)Nc1cc(C(C)(C)C)on1`, the displacement is -3.1%.

With `CCn1c(=O)n(CC)c2cc(S(=O)(=O)Nc3ccccc3C)c(C)cc21`, the displacement was 0.5%. On to `CCOC(=O)N1CCN(C(=O)c2ccc(N3C(=O)c4ccccc4C3=O)cc2)CC1`, for which the displacement was -0.7%. In the case of `O=C1OCC(Cn2c3ccccc3c3ccccc32)O1` (stereo not drawn), the displacement was 4.8%. Turning to `O=C(CN1C(=O)c2cccc3cccc1c23)N1CCN(Cc2ccc3c(c2)OCO3)CC1`, the displacement was -5.5%.

Regarding `CC(C)C(=O)Nc1cc(=O)[nH]c2ncnn12`, the displacement is -7.6%. Consider `CCN1C(=O)Cc2cc(S(=O)(=O)N3CCOCC3)ccc21`, for which the displacement is 7%. With `N#Cc1cn(CC(=O)N2CCCC2)c2ccccc12`, the displacement was -2.4%. As for `Clc1ccc(OCCn2cnc3ccccc32)c(Cl)c1`, the displacement is -4%.

`CCC(CC)C(=O)NCc1ccccc1Cl`: the displacement was 0.3%. Turning to `Cc1ccc(S(=O)(=O)/N=C2/C=C(C3C(=O)CC(C)(C)CC3=O)C(=O)c3ccccc32)cc1`, the displacement was 4%. Regarding `Cc1ccc(C(=O)COc2nc(C)cc(C)c2C#N)cc1`, the displacement was 3.2%. `Cc1cc(=O)n2nc(N3CCCC(C(=O)NCCCN4CCc5ccccc5C4)C3)sc2n1` (stereo not drawn): the displacement is 3%. Turning to `CC(C)OC(=O)C1CC=CCC1C(=O)Nc1ccc(Cl)cc1` (stereo not drawn), the displacement was 0.4%. For `CCc1nnc(NC(=O)CSc2nnnn2C)s1`, the displacement is -1.1%.

With `CC(C)CCNC(=O)c1ccc2c(c1)ncn2C1CCCCC1`, the displacement was 0.7%. As for `Oc1ccccc1CNCCCNCc1ccccc1O`, the displacement is -1.3%. Next, `COc1ccccc1N1C(=O)CC(Sc2nc(C)cc(C)n2)C1=O` (stereo not drawn): 0.9%; `COC(=O)c1ccc(NC(=O)CCN2CCN(CCC(=O)Nc3ccc(C(=O)OC)cc3)CC2)cc1`: 2.6%. For `Cc1cc(C)c2c(N)c(S(=O)(=O)Cc3ccccc3)sc2n1`, the displacement was 3.8%.

As for `O=C(O)CCN1C(=O)C2CCCCC2C1=O` (stereo not drawn), the displacement is -0.4%. On to `Cc1ccc(OCC2Cn3c(nc4c3c(=O)n(C)c(=O)n4C)O2)cc1` (stereo not drawn), for which the displacement was 1.1%.

With `COc1ccc(OC)c(-n2nnnc2SCC(=O)O)c1`, the displacement was 4.6%. Next, `CCC(=O)N(Cc1cc2ccccc2[nH]c1=O)C(C)C`: 7%; `Cc1ccc2c(c1)NCC(C(=O)NCc1ccccc1)O2` (stereo not drawn): 1.6%; `CCc1cccc(NS(=O)(=O)c2ccc3c(c2)oc(=O)n3C)c1`: 1.5%. With `CC1(c2ccc(OC(F)F)cc2)NC(=O)N(CC(=O)Nc2ccc3c(c2)OCO3)C1=O` (stereo not drawn), the displacement is -2.6%.

Consider `Cc1cccc(C)c1NC(=O)NC1(C(=O)NCCCN2CCOCC2)CCCCC1`, for which the displacement was -2.5%. For the molecule `Cc1noc(C)c1COC(=O)CCCc1nc2ccccc2s1`, the displacement was 0.6%. For `COc1ccc(C(=O)Nc2ccc3oc(-c4cccc(F)c4)nc3c2)cc1OC`, the displacement was 2.4%.

As for `Cc1ccc(/C=N/NC(=O)CC2N=C(Cc3ccccc3)NNC2=O)cc1` (stereo not drawn), the displacement was -1.6%.
